# Screens as filed in PubChem.
# Only some compounds are listed: those with a hit (about 7.5% of all), similar ones and a draw of the others.
# SMN2 splice up – qHTS Assay for Enhancers of SMN2 Splice Variant Expression. HEK293 SMN2-luciferase splicing reporter, luminescence, 30-36 h. Potency, µM (titrated, usually from 46.1 µM), inactives show top-dose activity change, positive = activation, actives largely listed as activators. 210,000 tested, 2.8% active. AID 1458, 2008; note: % of control where 0% means no effect; nearly all actives have a fitted effect of over 55% in size
#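 HEK293 cells carry an SMN2 minigene-luciferase reporter in which exon 7 inclusion puts luciferase in frame. Cells were seeded at 2000 cells/well, attached for 10-12 hours, then exposed to compounds for 30-36 hours at 37C before ONE-Glo luminescence.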
# Rab9 prom act – qHTS Assay for Rab9 Promoter Activators; 320,000 tested, 2.8% active; Potency, µM (highest dose often 9.22 µM), inactives show top-dose activation, negative = inhibition, most hits filed as activators; Huh7 Rab9 promoter-luciferase reporter, luminescence, 24 h; note: % of control where 0% means no effect; nearly all actives have a fitted effect of over 60% in size
#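 Quantitative HTS format; Huh7 Rab9-luciferase reporter cells (1500/well) receive compound 2 h post-plating, incubate 24 h at 37 °C, then get luciferase reagent for 10 min before luminescence reading.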
# NPC1 promoter act – qHTS Assay for NPC1 Promoter Activators | 320,000 tested, 2.4% active | Potency, µM (titrated, usually from 9.22 µM), without a hit: at the top dose activation, actives largely listed as activators | Huh7 NPC1 promoter luciferase reporter, 24 h | AID 485313, 2010; note: % of control where 0% means no effect; nearly all actives have a fitted effect of over 60% in size
#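 Stable NPC1-promoter luciferase Huh7 line; cpd (DMSO) 24 h, 37 °C, 5% CO2; Amplite luciferase reagent 10 min RT; luminescence readout. qHTS format.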
# KinaseGlo FLuc – Counterscreen for Luciferase (Kinase-Glo TM) Inhibition. Kinase-Glo luciferase, ATP luminescence, 8 min. Potency, µM (highest dose often 38.3 µM), for the others: top-dose activity change, negative = inhibition, usual class: inhibitors. 200,000 tested, 0.28% active. AID 1379, 2008; note: % is set by controls: 0 for no effect and ±100 for the full control effect; nearly all actives have a fitted effect of over 60% in size
#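 Kinase-Glo luciferase light output from ATP and luciferin was measured with 10 uM ATP, within the enzyme's linear range. Buffer: 50 mM imidazole pH 7.2, 50 mM KCl, 7 mM MgCl2, 0.01% Tween 20, 0.05% BSA; luminescence read after 8 min at ambient temperature.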
# ELG1 genotox – qHTS screen for small molecules that induce genotoxicity in human embryonic kidney (HEK293T) cells expressing luciferase-tagged ELG1; HEK293T ELG1-luciferase reporter, luminescence, 16 h; Potency, µM (doses to about 46 µM), inactives show top-dose activity change, positive = activation, usual class: activators; 330,000 tested, 1.3% active; note: % of control where 0% means no effect; nearly all actives have a fitted effect of over 60% in size
#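 Step 1: seed 2,000 HEK293T ELG1-luciferase cells per well. Step 2: add compound or DMSO, incubate 16 hr at 37 °C. Step 3: ONE-Glo, 30 min at room temperature, read luminescence.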
# FLuc modulator – qHTS profiling assay for firefly luciferase inhibitor/activator using purifed enzyme and Km concentrations of substrates (counterscreen for miR-21 project). purified FLuc, Km substrates, luminescence inhibition. Potency, µM (titrated, usually from 57.5 µM), for inactives: top-dose activity change, negative = inhibition, most hits filed as inhibitors. 360,000 tested, 6.9% active;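 note: plate controls were vehicle for no effect and reference inhibitor for full effect; nearly all actives have a fitted effect of over 55% in size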
# Target sequence (P08659 whole entry, looked up): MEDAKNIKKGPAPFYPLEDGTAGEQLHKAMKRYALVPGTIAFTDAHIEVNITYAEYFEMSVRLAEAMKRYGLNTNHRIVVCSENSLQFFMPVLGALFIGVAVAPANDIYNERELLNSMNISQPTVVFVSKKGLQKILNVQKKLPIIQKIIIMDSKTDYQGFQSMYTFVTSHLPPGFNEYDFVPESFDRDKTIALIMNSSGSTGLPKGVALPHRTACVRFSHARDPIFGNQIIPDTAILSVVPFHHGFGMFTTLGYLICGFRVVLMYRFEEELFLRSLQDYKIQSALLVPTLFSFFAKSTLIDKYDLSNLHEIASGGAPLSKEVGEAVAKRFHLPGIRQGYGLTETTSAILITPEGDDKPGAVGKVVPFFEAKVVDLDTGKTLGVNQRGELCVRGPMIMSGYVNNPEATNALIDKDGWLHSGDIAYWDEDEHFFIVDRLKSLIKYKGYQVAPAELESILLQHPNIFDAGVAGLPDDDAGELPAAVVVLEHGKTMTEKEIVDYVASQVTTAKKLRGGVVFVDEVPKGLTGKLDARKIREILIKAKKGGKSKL
#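 Purified P. pyralis luciferase (10nM final) with 10uM D-luciferin and 10uM ATP (Km levels) in 50mM Tris acetate pH 7.5, 10mM Mg acetate, 0.01% Tween-20, 0.05% BSA; qHTS 6-point titration, ~60 µM downward; luminescence read.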
# * = called active by the depositor; ? = inconclusive; . = no result shown; [ ] = remark or other dose. Calls come from the whole dose curve; as a rule, active = well fitted curve in the direction sought with a large enough effect; inconclusive = small, poorly fitted or top-dose-only effect, or another doubt; inactive = no such curve, though single readings can be large; an effect the other way counts as inactive or inconclusive. Potency is the fitted concentration of half-maximal effect.
SMILES,SMN2 splice up,Rab9 prom act,NPC1 promoter act,KinaseGlo FLuc,ELG1 genotox,FLuc modulator
Cc1ccc(O)c(N=Nc2ccccc2)n1,?,20.6µM*,18.4µM*,2.82µM*,.,.
COc1cccc(-c2nn(-c3ccc(C)cc3)cc2C(=O)N2CCc3cc(OC)c(OC)cc3C2)c1,.,1.3%,-2.6%,.,-22.5%,5.36µM*
O=C(CNC(=O)c1ccc(Br)cc1)c1ccc(Br)cc1,.,8.3%,-1.9%,.,1.6%,2.9%
O=C(N/N=C1/CC2CCC1C2)c1cc2ccccc2cc1O (stereo not given),.,4.0%,15.6%,.,-2.7%,15.1µM*
Cc1ccc2nc(NC(=O)c3ccc(OCC4CCCO4)cc3)sc2c1 (stereo not given),-44.9%,?,?,0.2%,-5.6%,3.01µM*
CCOc1ccc(/C=N/NC(=O)c2ccccc2NC(=O)c2ccc(OC)cc2)cc1,119.1%,?,?,?,13.5%,0.379µM*
COC(=O)Nc1c(-c2ccccc2)nc2ccc(Cl)cn12,.,0.3%,-0.5%,.,0.0%,-17.1%
Cc1csc2nc(COC(=O)c3ccccc3NC(=O)c3ccc(C(C)(C)C)cc3)cc(=O)n12,.,.,.,.,.,2.69µM*
CC1CCc2c(sc3nc(SCC(=O)NCc4ccco4)nc(N)c23)C1 (stereo not given),-20.8%,2.9%,12.9%,-4.0%,13.9%,4.78µM*
NS(=O)(=O)c1ccc(N/N=C/c2cn(-c3ccccc3)nc2-c2cccs2)cc1,.,10.9%,4.5%,.,-1.2%,10.7µM*
CC(=O)Oc1cccc(/C=c2\sc3nc(-c4ccco4)nn3c2=O)c1,25.8%,-0.2%,-2.4%,8.2%,?,-10.8%
CCOc1cc2[nH]c(=O)n(CCCCC(=O)N3CCN(c4ccccc4OC)CC3)c(=O)c2cc1OCC,.,.,.,.,.,1.4%
COc1cc2nc(NCc3ccc(C)cc3)n3nc(-c4ccccc4)nc3c2cc1OC,-11.4%,.,.,.,.,-0.5%
O=C1c2cccc3cccc(c23)C(=O)N1OS(=O)(=O)c1ccccc1,4.3%,-3.3%,1.4%,-2.2%,11.5%,19µM*
Cc1oc(-c2ccc(C(=O)Nc3cccc(C(F)(F)F)c3)cc2)nc1CSc1ccccc1,.,.,.,.,.,-9.4%
Cc1cc(C(=O)Nn2c(-c3ccc(Br)cc3)nc3ccccc3c2=O)ccc1[N+](=O)[O-],1.8%[1.84 µM],19.1%,-1.8%,-1.2%,-4.7%,3.0%
COc1cccc(-c2cc(C(=O)NCc3ccccc3)[nH]n2)c1,.,.,.,.,.,21.3µM*
COc1cc(/C=C2\SC(=S)N(CC(=O)O)C2=O)ccc1OC(=O)c1ccco1,.,-0.2%,?,.,1.5%,7.57µM*
COc1cc(/C=C(\C#N)c2nc3ccccc3[nH]2)ccc1OC(=O)c1ccco1,35.5µM*,?,25.5%,?,?,0.953µM*
COc1ccccc1Oc1ncnc2c1cnn2-c1ccccc1,12.6µM*,3.98µM*,?,0.9%,?,12µM*
O=C(O)CN1C(=O)/C(=C\c2cc(Br)ccc2OCc2ccc(Cl)cc2)SC1=S,.,0.7%,-0.9%,.,0.8%,-7.3%
COc1ccc(/C=N/NC(=O)c2cccc(Br)c2)cc1CSc1ccccn1,-12.3%,-6.0%,2.3%,2.8%,0.4%,-6.9%
COc1ccc(/C=C2\SC(=Nc3ccccc3OC)NC2=O)cc1,.,3.7%,-25.7%,.,-1.2%,5.36µM*
CCc1nnc(NC(=O)C=C(C)C)s1,10µM*,?,?,1.6%,?,?
CCCCC#Cc1nc(NC)c2ncn([C@@H]3O[C@H](CO)[C@@H](O)[C@H]3O)c2n1,.,-0.4%[46.1 µM],4.4%[46.1 µM],.,.,.
SMILES,SMN2 splice up,Rab9 prom act,NPC1 promoter act,KinaseGlo FLuc,ELG1 genotox,FLuc modulator
CCOC(=O)c1ccc(NC(=O)/C(C#N)=C/c2ccc(OC)cc2)cc1,-3.2%,.,.,.,.,-1.0%
CC(C)c1ccc(CN(Cc2ccco2)c2cnc(S(C)(=O)=O)nc2C(=O)Nc2ccc(F)cc2)cc1,.,.,.,.,.,1.5%
O=c1cc(O)c2sc3nc(C(F)(F)F)c4c(c3c2[nH]1)CCCCC4,-12.7%,2.6%,0.9%,1.3%,3.9%,19µM*
CCOC(=O)N1CCc2c(sc(NCc3ccc(N(CC)CC)cc3)c2C(=O)Nc2cc(OC)ccc2OC)C1,.,.,.,.,.,-17.7%
c1ccc(-c2csc(NC3=NCCCCC3)n2)cc1,11.2µM*,?,17.6%,-1.4%,?,19µM*
COc1ccc2cc3cc(C(=O)NCc4ccc(C)cc4)oc3nc2c1,-17.8%,.,.,.,.,-3.0%
CCN(CC)c1ccc(C=Nc2ccc(C)cc2C)c(O)c1,.,?,27.5%,1.6%,9.3%,3.38µM*
Nc1nnc(CC(=O)N/N=C/c2ccc(-c3cccc(C(=O)O)c3)o2)s1,.,15.3%,-0.3%,.,7.9%,?
CC(=O)c1ccc(NC(=O)Nc2ccncc2)cc1,15.3%,20.3%,1.0%,-0.6%,12.4%,-26.5%
CC1Oc2ccccc2N(CC(=O)NCc2ccccc2)C1=O (stereo not given),.,3.98µM*,?,-10.7%,?,?
Cc1cc(C)cc(NC(=O)CCc2nc3sc4c(c3c(=O)[nH]2)CCCC4)c1,.,-26.1%,-9.8%,.,0.731µM*,4.8%
O=C(Nc1ccc(Br)cn1)c1ccc(Cl)s1,.,1µM*,0.891µM*,.,3.26µM*,4.26µM*
Cc1nc(N/N=C\c2ccc3c(c2)OCO3)sc1C,.,0.316µM*,1.58µM*,.,?,1.9µM*
COc1cccc(-c2nn(-c3ccccc3)cc2/C=C\C(=O)c2cccs2)c1,-74.3%,-47.6%,-1.7%,-4.6%,-5.1%,7.57µM*
Cc1cc(NC(=O)CSc2nnc(C(F)(F)F)n2C)no1,.,.,.,.,2.1%,.
